Measurements taken from PubChem BioAssay.
Activity calls are given as the source filed them. Unless noted, the rule behind the calls is not given here.

What was measured:
[1] = A549 cell viability effects, profiling panel, calcein-AM fluorescence, 48 h, basal (AID 1162); conditions: higher = more signal; note: test concentration not given here
[2] = adipocyte viability effects, profiling panel, cell-based, 3T3-L1 adipocytes, calcein-AM fluorescence, 48 h, basal (AID 1163); conditions: 3T3-L1 adipocytes viability, higher = more signal; note: test concentration not given here
[3] = HepG2 cell viability effects, profiling panel, calcein-AM fluorescence, 48 h, basal (AID 1164); conditions: higher = more signal; note: test concentration not given here
[4] = MM1S cell viability effects, profiling panel, calcein-AM fluorescence, 48 h, basal (AID 1165); conditions: higher = more signal;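 note: viability of MM1S multiple myeloma cells under basal unstimulated conditions; test concentration not given here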
[5] = basal RPMI8226 viability, no added stimulus, profiling panel, cell-based, calcein-AM fluorescence, 48 h, PK04 Diversity Set (AID 1166); conditions: RPMI8226 myeloma viability, higher = more signal;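 note: cells grown under basal conditions without added stimulus; test concentration not given here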
[6] = basal HepG2 mitochondrial membrane potential changes, profiling panel, cell-based, JC-1 fluorescence, 24 h, 100 nL compound (AID 1167); conditions: higher = more signal; note: test concentration not given here
[7] = basal 3T3-L1 adipocyte mitochondrial potential changes, profiling panel, cell-based, JC-1 fluorescence, 3T3-L1 adipocytes, 24 h, 100 nL compound (AID 1168); conditions: JC-1 mitochondrial fluorescence, higher = more signal, called active from +8 up or from −8 down; note: test concentration not given here
[8] = basal RPMI8226 mitochondrial membrane potential changes, profiling panel, cell-based, JC-1 fluorescence, 24 h, 100 nL compound (AID 1169); conditions: RPMI8226 myeloma, JC-1 mitochondrial potential fluorescence, higher = more signal; note: test concentration not given here
[9] = basal MM1S mitochondrial membrane potential changes, profiling panel, cell-based, JC-1 fluorescence, 24 h, 100 nL compound (AID 1170); conditions: higher = more signal; note: test concentration not given here
[10] = A549 lung cancer cell viability effects, profiling panel, resazurin fluorescence, 24 h, PK04 Diversity Set (AID 1171); conditions: higher = more signal, called active from +8 up or from −8 down; note: test concentration not given here
[11] = HepG2 liver cancer cell viability effects, profiling panel, resazurin fluorescence, 24 h, PK04 Diversity Set (AID 1172); conditions: higher = more signal; note: test concentration not given here
[12] = basal S. cerevisiae growth modulation, no modifier, primary screen, OD600, strain BY4716, 24 h, basal condition (AID 1173); conditions: OD600, 24 h, higher = more signal, called active from +8 up or from −8 down
[13] = MM1S myeloma cell viability, profiling panel, resazurin fluorescence, basal, 24 h, PK04 Diversity Set (AID 1174); conditions: higher = more signal, called active from +8 up or from −8 down;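 note: MM1S multiple myeloma cell line; test concentration not given here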
[14] = biological target: Dihydroorotate dehydrogenase (quinone), mitochondrial (Plasmodium falciparum (isolate 3D7)) (UniProt Q08210); assay: PfDHODH enzyme inhibitors, primary screen, biochemical, C-terminal His tag, absorbance 600 nm (AID 1175); conditions: DCIP absorbance 600 nm, higher = more signal, called active from +8 up or from −8 down;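 note: recombinant parasite enzyme with a five histidine tag at its C terminus; test concentration not given here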
[15] = P. aeruginosa biofilm formation inhibitors, primary screen, strain PAO1, LB-PBS medium, absorbance 600 nm (AID 1176); note: test concentration not given here; conditions: P. aeruginosa PAO1 growth/biofilm, A600, 12 h; higher = more signal
[16] = S. cerevisiae RM11-1a growth modifiers, primary screen, strain RM11-1a, OD600, basal, 24 h (AID 1177); conditions: OD600, 24 h, higher = more signal, called active from +8 up or from −8 down;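 note: cultures grown under basal conditions with no added stressor; test concentration not given here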
[17] = E. coli acrAB mutant growth effects, primary screen, E. coli filamentation inducers, strain DRC39, OD650, 24 h (AID 1178); conditions: higher = more signal, called active from +8 up or from −8 down;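 note: growth measured as culture turbidity by optical density at 650 nm; test concentration not given here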
[18] = E. coli acrAB mutant growth effects, primary screen, E. coli filamentation inducers, strain DRC39, OD650, 48 h (AID 1179);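 note: screen aims at cell division blockers that make cells filament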; conditions: E. coli DRC39 delta-acrAB growth, higher = more signal, called active from +8 up or from −8 down
[19] = RPMI8226 myeloma cell viability, profiling panel, resazurin fluorescence, basal, 24 h, PK04 Diversity Set (AID 1180); conditions: higher = more signal;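 note: RPMI8826 multiple myeloma cell line at 5000 cells per well; test concentration not given here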
[20] = biological target: E3 ubiquitin-protein ligase XIAP (Homo sapiens) (UniProt P98170); assay: XIAP binders, primary screen, biophysical, small-molecule microarray, fluorescence 635 nm (AID 1181); conditions: small-molecule microarray binding, higher = more signal;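 note: score merges 667 nm emission and signal to noise over triplicate slides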
Sequence of E3 ubiquitin-protein ligase XIAP (Homo sapiens) (P98170 whole entry, looked up): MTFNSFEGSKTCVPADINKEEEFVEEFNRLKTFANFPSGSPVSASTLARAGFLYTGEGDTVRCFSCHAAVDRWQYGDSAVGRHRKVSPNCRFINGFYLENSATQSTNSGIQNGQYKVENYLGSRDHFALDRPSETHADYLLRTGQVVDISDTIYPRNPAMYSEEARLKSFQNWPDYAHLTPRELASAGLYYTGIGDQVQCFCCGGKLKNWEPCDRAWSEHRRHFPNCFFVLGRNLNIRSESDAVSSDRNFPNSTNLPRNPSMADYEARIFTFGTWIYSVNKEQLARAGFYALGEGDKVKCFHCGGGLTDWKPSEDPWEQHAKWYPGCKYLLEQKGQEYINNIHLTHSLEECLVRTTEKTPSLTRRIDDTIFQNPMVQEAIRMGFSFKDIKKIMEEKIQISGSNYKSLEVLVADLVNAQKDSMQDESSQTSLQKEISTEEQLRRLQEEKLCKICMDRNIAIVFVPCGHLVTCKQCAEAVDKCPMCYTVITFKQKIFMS

Sequence of Dihydroorotate dehydrogenase (quinone), mitochondrial (Plasmodium falciparum (isolate 3D7)) (Q08210 whole entry, looked up): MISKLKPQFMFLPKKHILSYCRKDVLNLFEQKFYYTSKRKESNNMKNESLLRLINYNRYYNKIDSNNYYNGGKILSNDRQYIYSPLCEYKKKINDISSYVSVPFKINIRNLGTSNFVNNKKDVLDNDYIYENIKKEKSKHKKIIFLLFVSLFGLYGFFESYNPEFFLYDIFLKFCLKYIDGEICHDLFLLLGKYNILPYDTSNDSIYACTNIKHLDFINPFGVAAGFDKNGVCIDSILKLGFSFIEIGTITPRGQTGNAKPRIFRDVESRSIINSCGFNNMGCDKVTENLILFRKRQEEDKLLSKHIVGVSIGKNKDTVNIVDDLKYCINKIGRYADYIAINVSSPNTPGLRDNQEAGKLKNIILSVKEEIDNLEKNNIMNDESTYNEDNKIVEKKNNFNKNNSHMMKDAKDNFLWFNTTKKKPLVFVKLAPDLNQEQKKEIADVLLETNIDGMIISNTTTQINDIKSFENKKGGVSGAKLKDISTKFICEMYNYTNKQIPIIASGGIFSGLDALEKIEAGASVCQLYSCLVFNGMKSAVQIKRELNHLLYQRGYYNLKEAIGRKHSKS

SMILES	z-score [1]	z-score [2]	z-score [3]	z-score [4]	z-score [5]	z-score [6]	z-score [7]	z-score [8]	z-score [9]	z-score [10]	z-score [11]	z-score [12]	z-score [13]	composite z-score [14]	z-score [15]	z-score [16]	z-score [17]	z-score [18]	z-score [19]	composite z-score [20]
CCCNC(=O)[C@@]1(C)c2ccccc2C(=O)N(Cc2ccc(OC(F)(F)F)cc2)[C@H]1c1ccc(CO)cc1	0.951	-0.105	1.28	0.328	-0.0542	3.34	0.45 (inactive)	-0.244	-0.949	-0.658 (inactive)	-0.0818	-0.0169 (inactive)	-0.0521 (inactive)	0.263 (inactive)	0.251 (inactive)	-0.277 (inactive)	0.484 (inactive)	1.28 (inactive)	0.325	-0.0599
CN(C)CCCC[C@@H]1NC(=O)[C@@H]2C[C@H](C(=O)NCCCCCCN)[C@H](c3ccc(O)cc3)N2C1=O	-0.215	0.958	-0.544	0.405	0.483	-1.36	-0.0708 (inactive)	0.576	0.213	0.291 (inactive)	-1.14	0.531 (inactive)	0.427 (inactive)	-2.06 (inactive)	0.643 (inactive)	0.793 (inactive)	0.254 (inactive)	-0.234 (inactive)	0.109	-0.157
CC(C)(C)OC(=O)CC[C@@]1(C(=O)NCC(O)CO)N=C(c2ccc(OCCCO)cc2)O[C@@H]1c1ccccc1 (stereo not given in full)	-0.0139	-1.09	1.92	-0.607	-0.0321	1.93	-0.144 (inactive)	-0.0607	-0.844	-0.387 (inactive)	0.38	-0.205 (inactive)	-0.542 (inactive)	-0.73 (inactive)	0.671 (inactive)	0.0191 (inactive)	-0.529 (inactive)	0.108 (inactive)	-0.397	0.0785
CN(C)CCCCCCNC(=O)[C@@H]1C[C@@H]2C(=O)NCC(=O)N2[C@@H]1c1cccc(OCCO)c1	-0.129	-0.215	-0.225	0.0864	1.45	-0.305	-0.0086 (inactive)	-0.12	-0.659	-0.427 (inactive)	-0.358	-0.531 (inactive)	-0.578 (inactive)	-1.08 (inactive)	0.0067 (inactive)	0.536 (inactive)	0.757 (inactive)	0.614 (inactive)	-1.12	0.0043
COc1cc(CO)cc(I)c1O[C@H]1C=C(C(=O)NCCO)C[C@@H](N(CCc2cccc(F)c2)C(=O)CCC2CCCC2)[C@@H]1O	-1.5	2.06	-2.23	-3.19	-4.28	-1.09	0.525 (inactive)	-1.2	-1.96	-2.26 (inactive)	-1.69	-9.37 (active)	-3.26 (inactive)	-0.459 (inactive)	1.99 (inactive)	1.99 (inactive)	-0.0338 (inactive)	-0.177 (inactive)	-4.07	0.29
C=CCOC(=O)[C@@H]1[C@H]2C(=O)O[C@H](c3ccccc3)[C@H](c3ccccc3)N2[C@H](c2ccc(OCCOC(=O)[C@H]3C[C@H]4C(=O)N[C@@H](Cc5ccccc5)C(=O)N4[C@H]3c3ccc(O)cc3)cc2)[C@@]12C(=O)Nc1ccc(I)cc12	-0.688	-0.724	-0.0809	-3.46	-2.98	-0.638	1.43 (inactive)	-0.609	-1.4	-0.0596 (inactive)	-0.0291	-0.149 (inactive)	-1.98 (inactive)	-8.55 (active)	0.932 (inactive)	2.52 (inactive)	-1.52 (inactive)	-1.06 (inactive)	-1.01	-0.187
CC(=O)n1cc(C(O)C2C=CC3C(=O)N(c4ccccc4)C(=O)C3N2Nc2ccc(C#N)cc2)c2ccccc21 (stereo not given)	1.38	-0.876	0.52	0.245	-0.434	-1.04	-0.855 (inactive)	0.423	-0.488	1.52 (inactive)	-0.592	-2.71 (inactive)	-0.897 (inactive)	-0.796 (inactive)	0.956 (inactive)	-0.129 (inactive)	-0.698 (inactive)	-0.119 (inactive)	-0.189	0.147
C=CC[C@]1(C(=O)NCCN2CCOCC2)N=C(c2ccc(OCCCO)cc2)O[C@H]1c1ccccc1N=[N+]=[N-]	0.0657	0.572	0.353	-1.05	-0.766	1.03	1.98 (inactive)	-0.701	0.472	0.0624 (inactive)	-0.153	-1.51 (inactive)	0.0032 (inactive)	0.918 (inactive)	-0.251 (inactive)	0.393 (inactive)	2.29 (inactive)	0.746 (inactive)	-0.414	0.113
NC(=O)NCC#Cc1ccc2c(c1)[C@]1(C(=O)N2)[C@H](C(=O)NC[C@H](O)c2ccccc2)[C@H]2C(=O)O[C@H](c3ccccc3)[C@H](c3ccccc3)N2[C@@H]1c1ccccc1OCCO	-0.321	1.02	-0.252	0.325	-0.636	-1.64	1.34 (inactive)	-0.0808	-1.01	1.02 (inactive)	0.217	0.328 (inactive)	0.56 (inactive)	0.833 (inactive)	1.08 (inactive)	0.915 (inactive)	1.01 (inactive)	0.0227 (inactive)	0.225	0.0864
